# Source: PubChem BioAssay (EPA / NIEHS)
# “And” between values parts separate entries of the source, which are not always exact repeats. Equal values may be shown once. Inconclusive results are not listed. The source made the active and inactive calls. The calls were made as follows: active = hit-call score of the fitted dose curve at least 0.9, where 1 is the maximum; inconclusive = response in the unintended direction; inactive = score below 0.9.
# Target: rat Peripheral-type Benzodiazepine Receptor (PBR), Tspo (gene 24230) (UniProt P16257)
# Assay: NVS_MP_rPBR: NovaScreen (NVS) Membrane Protein Assay for rat Peripheral-type Benzodiazepine Receptor (PBR) (AID 2283335)
# Procedure: NVS_MP_rPBR is a biochemical, single-readout assay that uses extracted gene-proteins from Rat kidney membranes in a tissue-based cell-free assay. Measurements were taken 1 hour after chemical dosing in a 48-well plate.NVS_MP_rPBR is one of one assay component(s) measured or calculated from the NVS_MP_rPBR assay. It is designed to make measurements of radioligand binding, a form of binding reporter, as detected with scintillation counting signals by Filter-based radiodetection technology.Data from the assay component NVS_MP_rPBR was analyzed into 1 assay endpoint. This assay endpoint, NVS_MP_rPBR, was analyzed in the positive analysis fitting direction relative to DMSO as the negative control and baseline of activity. Using a type of binding reporter, loss-of-signal activity can be used to understand changes in the binding as they relate to the gene Tspo. Furthermore, this assay endpoint can be referred to as a primary readout, because the performed assay has only produced 1 assay endpoint. To generalize the intended target to other relatable targets, this assay endpoint is annotated to the transporter intended target family, where the subfamily is cholesterol transporter.
# Binding assays used specific radioligands (tritiated, iodinated) with non-radioactive competitive displacement ligands in agonist or antagonist protocols (as indicated) and various reference compounds and inhibitors to titrate specific binding to receptors and transporters. Most enzyme assays (CYPs, kinases, phosphatases, proteases, HDACs) used recombinant protein and specific substrates (fluorescence mostly, some colorimetric and radioactive) and inhibitors, followed by a biochemical separation of substrate and product. All assays for the biochemical HTS were initially run in duplicate at a single concentration (10 uM for CYP450 assays and 25 uM for all others). […] Each assay was run with positive and negative controls, and concurrent controls on every plate. The follow-up (secondary) screen tested active chemical-pairs in concentration series, as well as a few additional assays not tested in the primary screen, some selected negative inactives, and several cases re-run in the concentration series for confirmatory purposes.
# Sequence of rat Peripheral-type Benzodiazepine Receptor (PBR), Tspo (gene 24230) (P16257 whole entry, looked up): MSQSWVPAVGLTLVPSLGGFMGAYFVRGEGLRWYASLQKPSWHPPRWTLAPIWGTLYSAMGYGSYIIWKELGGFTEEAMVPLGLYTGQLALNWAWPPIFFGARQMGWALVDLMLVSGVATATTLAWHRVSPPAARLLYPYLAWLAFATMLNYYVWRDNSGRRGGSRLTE
SMILES,AC50,outcome
Cc1oc2c(NC(=O)c3c(Cl)cccc3Cl)cccc2c1C(C)(C)O,2.5 µM (active),–
CC/C(=C(/CC)c1ccc(O)cc1)c1ccc(O)cc1,20.8 µM (active) and 25 µM (active) and 1.49 µM (active),–
OC12N=C(c3ccccc3)SC1Cc1cc(Cl)ccc12 (configuration not stated),6.16 µM (active),–
NC(=O)c1nc(-c2cccc(-c3cc(F)ccc3OCC(F)(F)C(F)(F)F)c2)n[nH]1,5.7 µM (active),–
Cc1c2ccccc2c(C)c2c1ccc1ccccc12,1.69 µM (active),–
CC[C@H](NC(=O)c1cc(F)ccc1NS(=O)(=O)c1cccc2cccnc12)c1ccccc1,0.0869 µM (active),–
CC(C)(O)c1ccc(CNC(=O)c2cccnc2Oc2ccc3nonc3c2)cc1,7.64 µM (active),–
CCCCCCCCOC(=O)c1cc(O)c(O)c(O)c1,2.82 µM (active),–
CN(C[C@@H](CC[N+]12CCC(C3CCCCC3)(CC1)CC2)c1ccc(Cl)c(Cl)c1)C(=O)c1cc(C(F)(F)F)cc(C(F)(F)F)c1,2.4 µM (active),–
O=C1c2ccccc2C(=O)N1CCc1noc(-c2ccc(CN3CCCCCC3)s2)n1,–,inactive
CCCCOC(=O)CC(CC(=O)OCCCC)(OC(C)=O)C(=O)OCCCC,–,inactive
CCCCOC(=O)c1ccc(O)cc1,3 µM (active) and 25 µM (active),–
NCc1cccc(C2CCN(C(=O)c3ccc(C#Cc4ccccc4F)o3)CC2)c1,–,inactive
CCN(Cc1cccnc1)C(=O)c1cccc(Cl)c1[C@]1(C)C(=O)N(Cc2ccc(OC)cc2OC)c2ccc(Cl)cc21,1.69 µM (active),–
CN(C)c1ccc(C(=C2C=CC(=[N+](C)C)C=C2)c2ccc(N(C)C)cc2)cc1,5.36 µM (active),–
O=c1c(-c2ccc(O)cc2)coc2cc(O)cc(O)c12,–,inactive
Cc1ccc2oc(CN(Cc3ccccc3)C(=O)Nc3c(F)cc(F)cc3F)c(-c3ccc(Cl)cc3)c2c1,4.2 µM (active),–
